Test results reported in PubChem BioAssay (NCATS).
“And” between values parts separate entries of the source, which are not always exact repeats. Equal entries are not always repeated. Inconclusive results are not listed. The source made the active and inactive calls. Unless noted, calls come from the whole dose curve; as a rule, active = well fitted curve in the direction sought with a large enough effect; inconclusive = small, poorly fitted or top-dose-only effect, or another doubt; inactive = no such curve, though single readings can be large; an effect the other way counts as inactive or inconclusive.

Tests used:
[1] = molecular target: Cellular tumor antigen p53 (Homo sapiens) (UniProt P04637); assay: Primary qHTS for small molecule compounds that upregulate eGFP-tagged delta133p53alpha (in C-terminal) cells. (AID 2060324); note: potency is the fitted concentration of half-maximal effect
In short: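 Doxycycline (100 ng/ml, 24 h) first induced the eGFP fusion in NCI-H358 C-terminal-tag cells. Washed-out cells then received titrated compounds for 24 h at 37 °C before paraformaldehyde fixation, Hoechst staining and cytometric GFP quantification.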

[2] = molecular target: Aldehyde dehydrogenase, mitochondrial (Homo sapiens) (UniProt P05091); assay: qHTS for Inhibitors of the Aldehyde Dehydrogenase Family (ALDH2) Validation screens (AID 2061302; active = well fitted inhibition curve with a large enough effect; title and protocol of this record describe different tests; note: potency is the fitted concentration of half-maximal effect)
[3] = molecular target: Retinaldehyde dehydrogenase 3 (Homo sapiens) (UniProt P47895); assay: qHTS for Inhibitors of the Aldehyde Dehydrogenase Family (ALDH1A3) Validation screen (AID 2061312); note: % is set by controls: 0 for no effect and ±100 for the full control effect; nearly all actives have a fitted effect of over 45% in size
[4] = molecular target: Aldehyde dehydrogenase, mitochondrial (Homo sapiens) (UniProt P05091); assay: qHTS for Inhibitors of the Aldehyde Dehydrogenase Family (ALDH2) Primary screen (AID 2061308); note: nearly all actives have a fitted effect of over 55% in size; note: potency is the fitted concentration of half-maximal effect
[5] = molecular target: Retinaldehyde dehydrogenase 3 (Homo sapiens) (UniProt P47895); assay: qHTS for Inhibitors of the Aldehyde Dehydrogenase Family (ALDH1A3) Primary screen (AID 2061315);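 note: plate controls were DMSO vehicle for no effect and reference inhibitor for full effect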
[6] = BET inhibitor-based combinations targeting novel dependencies in MECOM-rearranged (r) AML: SET-2 cell line (AID 2202231); settings: SET-2 AML cells viability, CellTiter-Glo luminescence, 48 h; viability: stronger effect = lower value, concentration not given here; note: nearly all actives have a fitted effect of over 35% in size; note: potency is the fitted concentration of half-maximal effect;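 for viability: plate controls were DMSO treated cells for no effect and wells without cells for full effect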
In short: (§1)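 Readout: CellTiter-Glo luminescence. Exposure: 48 h, 11 concentrations, 500 cells/well. Metric: AUC and within-line Z-AUC after DMSO/empty-well normalization.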

[7] = BET inhibitor-based combinations targeting novel dependencies in MECOM-rearranged (r) AML: OCI-AML3 cell line (AID 2202232); settings: Potency: OCI-AML3 viability; note: nearly all actives have a fitted effect of over 35% in size; note: potency is the fitted concentration of half-maximal effect
In short: as §1

[8] = BET inhibitor-based combinations targeting novel dependencies in MECOM-rearranged (r) AML: MV-4-11 cell line (AID 2202233);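 note: plate controls were DMSO for no effect and blank wells for full effect; nearly all actives have a fitted effect of over 45% in size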
In short: (§2)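 Seeding density was 500 cells/well, and drug exposure lasted 48 hr under standard culture conditions. Read-out used CellTiter-Glo reagent with a 15 min room-temperature incubation before luminescence measurement; AUC and Z-AUC summarize the normalized responses.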

[9] = BET inhibitor-based combinations targeting novel dependencies in MECOM-rearranged (r) AML: HNT-34 cell line (AID 2202234); note: nearly all actives have a fitted effect of over 35% in size; note: potency is the fitted concentration of half-maximal effect
In short: as §2

[10] = BET inhibitor-based combinations targeting novel dependencies in MECOM-rearranged (r) AML: AML-191 cell line (AID 2202236;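 note: plate controls were vehicle wells for no effect and wells without cells for full effect; nearly all actives have a fitted effect of over 35% in size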)
In short: as §1

[11] = BET inhibitor-based combinations targeting novel dependencies in MECOM-rearranged (r) AML: AML-194 cell line (AID 2202237;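 note: plate controls were vehicle wells for no effect and wells without cells for full effect; nearly all actives have a fitted effect of over 40% in size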)
In short: as §1

[12] = molecular target: Aldehyde dehydrogenase, mitochondrial (Homo sapiens) (UniProt P05091); assay: qHTS for Inhibitors of the Aldehyde Dehydrogenase Family (ALDH2) Confirmatory screens (AID 2061303; active = well fitted inhibition curve with a large enough effect; title and protocol of this record describe different tests; note: nearly all actives have a fitted effect of over 45% in size; note: potency is the fitted concentration of half-maximal effect)
[13] = qHTS for Inhibitors of the Aldehyde Dehydrogenase Family (ALDH1A2, ALDH1A3, ALDH2, ALDH3A1) (AID 2061307); note: nearly all actives have a fitted effect of over 50% in size; for Potency: test system not described further here; potency is the fitted concentration of half-maximal effect
[14] = molecular target: Retinaldehyde dehydrogenase 3 (Homo sapiens) (UniProt P47895); assay: qHTS for Inhibitors of the Aldehyde Dehydrogenase Family (ALDH1A3) Confirmatory screens (AID 2061311); note: nearly all actives have a fitted effect of over 60% in size; note: potency is the fitted concentration of half-maximal effect
[15] = molecular target: Retinal dehydrogenase 2 (Homo sapiens) (UniProt O94788); assay: qHTS for Inhibitors of the Aldehyde Dehydrogenase Family (ALDH1A2) Confirmation screens (AID 2061314); note: nearly all actives have a fitted effect of over 65% in size; note: potency is the fitted concentration of half-maximal effect
[16] = molecular target: Aldehyde dehydrogenase 1A1 (Homo sapiens) (UniProt P00352); assay: qHTS for Inhibitors of the Aldehyde Dehydrogenase Family (ALDH1A1) Confirmatory screens (AID 2061316); note: nearly all actives have a fitted effect of over 65% in size; note: potency is the fitted concentration of half-maximal effect
[17] = BET inhibitor-based combinations targeting novel dependencies in MECOM-rearranged (r) AML: UCSD-AML1 cell line (AID 2202235); note: nearly all actives have a fitted effect of over 40% in size; note: potency is the fitted concentration of half-maximal effect
In short: as §2

Chain of Cellular tumor antigen p53 (Homo sapiens) (P04637 whole entry, looked up, the tested form may be a part): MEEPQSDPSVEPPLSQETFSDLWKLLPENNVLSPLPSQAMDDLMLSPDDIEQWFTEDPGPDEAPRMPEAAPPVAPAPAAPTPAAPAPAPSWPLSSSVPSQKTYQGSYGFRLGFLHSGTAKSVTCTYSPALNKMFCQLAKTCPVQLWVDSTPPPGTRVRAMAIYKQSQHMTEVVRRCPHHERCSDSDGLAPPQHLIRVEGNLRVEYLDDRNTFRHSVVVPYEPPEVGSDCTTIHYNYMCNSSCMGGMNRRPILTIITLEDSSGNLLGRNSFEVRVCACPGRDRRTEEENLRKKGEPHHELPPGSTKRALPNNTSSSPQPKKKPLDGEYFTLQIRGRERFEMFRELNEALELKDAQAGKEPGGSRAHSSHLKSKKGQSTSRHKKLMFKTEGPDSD

O=C1NC(=O)[C@@]2(CCOc3ccc(F)cc32)N1
inactive: Potency [1] | Potency [2] | Potency [3]

CC(C)[C@@H]1CC[C@@H](C)C[C@@H]1P(=O)(c1ccccc1)c1ccccc1
inactive: Potency [1] | Potency [2] | Potency [3]

NCC(O)C1CCCCCCC1 (stereo not given)
inactive: Potency [1] | Potency [2] | Potency [3]

CC(C)(C)c1ccc(S(=O)(=O)/C=C/C#N)cc1
active: Potency [1] 26.9 µM | Potency [2] 1.26 µM and 708 nM

CCOC(=O)N1CCC(=C2c3ccc(Cl)cc3CCc3cccnc32)CC1
inactive: Potency [1] | Potency [2] | Potency [3]

O=C1OC(=O)C2C3CCC(O3)C12 (stereo not given)
inactive: Potency [1] | Potency [2] | Potency [3]

CC(C)c1cccc(C(C)C)c1N1C(=O)c2ccc(O)cc2C1=O
inactive: Potency [1] | Potency [2] | Potency [3]

COc1ccc2cc([C@H](C)C(=O)O)ccc2c1
inactive: Potency [1] | Potency [2] | Potency [4] | Potency [3] | Potency [5] | viability [6] 116% | Potency [7] | Potency [8] | Potency [9] | Potency [10] | Potency [11]

CC1OC1P(=O)(O)O (stereo not given)
inactive: Potency [1] | Potency [2] | Potency [3]

CCN1C(=O)C=CC1=O
active: Potency [2] 12600 nM
inactive: Potency [1] | Potency [12] | Potency [13] | Potency [14] | Potency [15] | Potency [16]

CSc1ccc2c(c1)N(CCC1CCCCN1C)c1ccccc1S2 (stereo not given)
inactive: Potency [1] | Potency [2] | Potency [3]

C=CCc1cccc(C=NNC(=O)CN2CCN(Cc3ccccc3)CC2)c1O
inactive: Potency [1] | Potency [2] | Potency [3]

N=c1ccn2c(n1)O[C@H]1[C@H](O)[C@@H](CO)O[C@H]12
inactive: Potency [1] | Potency [2] | Potency [3]

Cc1cc(C(C)(C)C)c(O)c(C)c1CC1=NCCN1
inactive: Potency [1] | Potency [2] | Potency [4] | Potency [3] | Potency [5] | viability [6] 118% | Potency [7] | Potency [8] | Potency [17] | Potency [11]

O=NN(CCCl)C(=O)NCCCl
inactive: Potency [1] | Potency [2] | viability [6] 104% | Potency [7] | Potency [8] | Potency [9] | Potency [17] | Potency [10] | Potency [11]
active: Potency [12] 15.8 µM | Potency [14] 12.7 µM | Potency [16] 22.5 µM

CC[N+](C)(C)c1cccc(O)c1
inactive: Potency [1] | Potency [2] | Potency [3]

N[C@@H](CCCC(=O)O)C(=O)O
inactive: Potency [1] | Potency [2] | Potency [3]

NCCCCCC(=O)O
inactive: Potency [1] | Potency [2] | Potency [3] | viability [6] 112% | Potency [8] | Potency [9] | Potency [17] | Potency [10] | Potency [11]

CC(C)(C)OC(=O)N1CCN(c2ccc(NCc3ccc(-c4ccc(C#N)cc4)o3)cc2)CC1
inactive: Potency [4] | Potency [5]
active: Potency [2] 282 nM | Potency [12] 0.0794 µM | Potency [13] 4.47 µM | Potency [14] 15.8 µM | Potency [15] 7.94 µM

CCOC(=O)C1CCN(c2ccc(NCc3ccc(-c4ccc(C#N)cc4)o3)cc2)CC1
inactive: Potency [4]
active: Potency [2] 355 nM | Potency [12] 0.0355 µM | Potency [13] 0.634 µM | Potency [14] 7.08 µM | Potency [15] 31.6 µM | Potency [16] 7.98 µM

O=C1NC(=O)c2cc(Nc3ccccc3)c(Nc3ccccc3)cc21
active: Potency [1] 30.1 µM
inactive: Potency [3]

Brc1c(NC2=NCCN2)ccc2nccnc12
active: Potency [13] 11.3 µM | Potency [14] 5.65 µM | Potency [15] 8.96 µM | Potency [16] 11.3 µM
inactive: Potency [1]

CCCCOc1cc(CC2CNC(=O)N2)ccc1OC (stereo not given)
inactive: Potency [2]

COc1ccc(Cc2nccc3cc(OC)c(OC)cc23)cc1OC
active: Potency [6] 11.8 µM | Potency [7] 8.33 µM | Potency [9] 5.9 µM | Potency [17] 8.33 µM
inactive: Potency [1]

CC(C)(C)OC(=O)N1CCN(c2cccc(NCc3ccc(-c4ccc(C#N)cc4)o3)c2)CC1
inactive: Potency [15]
active: Potency [2] 1780 nM | Potency [12] 1.12 µM | Potency [13] 1.59 µM | Potency [4] 0.282 µM | Potency [16] 7.12 µM

NC(C(=O)N[C@@H]1C(=O)N2C(C(=O)O)=C(Cl)CS[C@H]12)c1ccccc1 (stereo not given in full)
inactive: Potency [2]

COc1ccc2c(c1)c(CC(=O)O)c(C)n2Cc1ccc(Cl)cc1
inactive: Potency [1] | Potency [2] | Potency [3]

CC(C)(C)OC(=O)N1CCN(c2ncc(NCc3ccc(-c4ccc(C#N)cc4)o3)cn2)CC1
inactive: Potency [5]
active: Potency [2] 224 nM | Potency [12] 0.1 µM | Potency [13] 0.283 µM | Potency [4] 0.1 µM | Potency [14] 25.1 µM | Potency [15] 12.6 µM

CC(C)NC[C@@H](O)c1ccc(O)c(O)c1
inactive: Potency [2]

O=c1cc(-c2ccccc2F)[nH]c2cc3c(cc12)OCO3
inactive: Potency [1] | Potency [3]

O=c1c(-c2ccc(O[C@@H]3O[C@H](CO)[C@@H](O)[C@H](O)[C@H]3O)cc2)coc2cc(O)cc(O)c12
inactive: Potency [2]
